# PubChem BioAssay (NCI)
# The panel holds about 83,000 compounds, 20% with a hit somewhere; the sample as a whole holds those more often.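 Activity criterion: percent growth below 10, measured after cells in 96-well plates were exposed to a single compound concentration for 48 hours.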 Values without a mark were called inactive. Calls of active or inactive are those of the source.
# Test system: COLO 205 colon
# Assay: NCI-60 one-dose screen, 48 h (100 = growth as untreated, 0 = no growth, -100 = all killed)
# Conditions: 10 µM unless noted
row,SMILES,growth
1,C#CCOC(=O)C(N)CSSCC(N)C(=O)O (stereo not given),104%
2,Nc1nc(=O)n([C@H]2CC=C(CO)O2)cc1F,107%
3,O=C(Nc1cccc(Cl)c1)Oc1c(Cl)c(Cl)c(Cl)c(Cl)c1Cl,101%
4,COc1ccccc1/C=C/C1=C(C)CCC(c2ccccc2OC)C1C (stereo not given),-45.3% (active)
5,Cc1nc2ccccc2c(/C=C/c2ccc(Br)cc2)c1C(=O)/C=C/c1ccccc1,-29.5% (active)
6,Cc1c2ccncc2c(C)c2c1c1ccccc1n2CCCCCC(=O)O,109%
7,Cn1cc(-c2csc(-c3cn(C)c4ccc(F)cc34)n2)c2cnccc21,-80.1% (active)
8,O=C(Nc1ccccc1CNc1nc(Nc2ccc(OCCN3CCCC3)cc2)ncc1Cl)NC1CCCCC1,89.3%
9,NC(=O)[C@@H]1Cc2ccccc2CN1C(=O)c1ccc2c(c1)Cc1ccccc1-2,105%
10,O=C(Nc1ccccc1C(F)(F)F)C1=NCCCCN1,110%
11,C/C(=C(\c1ccc(OCCCN(C)C)cc1)c1ccc(OC(=O)Cc2ccccc2)cc1)c1ccc(Cl)cc1,50.6%
12,COc1cc(C)cc(-c2c(-c3cc(N4CC(O)C4)nc(-c4cccnc4)n3)cnn2C)c1,104%
13,Cn1cc(-c2ccc3occ(-c4cccc(-c5ccncc5)c4)c3n2)cn1,14.7%
14,O=C1CCc2c(sc3[nH]c(=S)n(-c4cc(C(F)(F)F)cc(C(F)(F)F)c4)c(=O)c23)C1,-80% (active)
15,COC1CC(O)C2=C(CC3C(/C(C)=C\CC=C(C)C)CCC3(C)O2)C1=O (stereo not given),119%
